In PubChem BioAssay:
Values joined by “and” are separate entries in the source; they are usually repeats but may differ in a detail not shown here. Identical values can stand only once.

Experiments:
[1] = system: Botulinum neurotoxin type F light chain protease (Clostridium botulinum); test: Botulinum neurotoxin type F light chain protease inhibition, multiplex microsphere flow cytometry, validation set (AID 588459); settings: multiplex microsphere protease substrate cleavage assay, at 10 µM, stronger effect = higher value
[2] = biological target: Botulinum neurotoxin type A (Clostridium botulinum) (UniProt P0DPI0); test: BoNT/A light chain protease inhibitors, biochemical, multiplex microsphere flow cytometry, validation set (AID 588460); settings: at 10 µM, stronger effect = higher value
[3] = biological target: Lethal factor (Bacillus anthracis) (UniProt P15917); test: Lethal factor protease inhibitors, Bacillus anthracis, multiplex microsphere cleavage assay, validation set (AID 588461); settings: flow cytometry, at 10 µM, stronger effect = higher value

Measured: inhibition

CCN(CC)C1=C(Cl)C(=O)C(Cl)C12OCCO2 (stereo not drawn)
inactive: [1] 1% | [2] 0.6% | [3] -1%

CC(=O)NS(=O)(=O)c1ccc(N)cc1
inactive: [1] 0.7% | [2] 1% | [3] 4.5%

Cc1nc(-c2coc3c(CN(C)C)c(O)ccc3c2=O)cs1
inactive: [1] -2.2% | [2] -0.6% | [3] 10.3%

Nc1ccc(C(=O)O)c(O)c1
inactive: [1] -4.5% and 1.6% | [2] -0.4% and -0.2% | [3] -12% and -5.3%

COc1cc(OC)c(C(=O)CCCN2CCCC2)c(OC)c1
inactive: [1] 2.9% | [2] -0.9% | [3] -2.6%

Cc1nonc1CN(C)C(=O)c1ccc(OC2CCN(C(=O)c3cccnc3)CC2)cc1
inactive: [1] 3.6% | [2] 1.2% | [3] 10.7%

COc1ccc(C=NCC2COc3ccccc3O2)cc1OC (stereo not drawn)
inactive: [1] -0.8% | [2] -3.3% | [3] -3.2%

O=C(/C=C/c1ccc2c(c1)OCCCO2)c1ccc2ccccc2c1O
inactive: [1] 1.8% | [2] 1.1% | [3] -5.5%

CCOC(=O)C(=O)Nc1ccc(Oc2ccccc2)cc1
inactive: [1] 1.4% | [2] 0% | [3] 1.3%

CCc1cc2c3c(c(=O)oc2cc1O)CCCC3
inactive: [1] -1.1% | [2] 2.2% | [3] 4.1%

Cc1ccc(C2=NOC(=O)/C2=C\C=C\c2ccccc2)cc1
inactive: [1] 2.1% | [2] 1% | [3] 0.5%

NNC(=O)c1cc(O)c(O)c(O)c1
inactive: [1] -3.2% | [2] -1% | [3] -2.8%

CCOc1ccc(C(=O)/C=C/c2cc(OC)c(OC)c(OC)c2)cc1
inactive: [1] 0.5% | [2] -0.5% | [3] 4.5%

Cc1cccc(C)c1NS(=O)(=O)c1ccc(NC(=O)c2ccc(Cl)c([N+](=O)[O-])c2)cc1
inactive: [1] 2.3% | [2] -0.2% | [3] 0.9%

O=C(c1ccco1)N1CCCN(Cc2nc(-c3ccc4c(c3)OCO4)no2)CC1
inactive: [1] 1% | [2] 0% | [3] 3.6%

C/C=C/c1ccc(OCCCCN2CC(C)CC(C)C2)c(OC)c1 (stereo not drawn)
inactive: [1] 3.1% | [2] -0.5% | [3] -6%

COc1cc(/C=C/C(=O)CC(=O)/C=C/c2ccc(O)c(OC)c2)ccc1O
inactive: [1] 12.2% | [2] 9.5% | [3] -0.9%

COc1cc2c(cc1OC)C1(CCCC1)CNC2c1cccc([N+](=O)[O-])c1 (stereo not drawn)
inactive: [1] 1% | [2] 0.1% | [3] -9.4%

O=C(NCc1ccc(N2CCCC2=O)cc1)c1ccc(F)cc1
inactive: [1] 5.2% | [2] -0.6% | [3] -3.8%

COC(=O)c1ccccc1OCCOCCOc1cccc2ccc(C)nc12
inactive: [1] 0.3% | [2] 3.8% | [3] -4%

CC(C)c1ccc(OCc2ccc(C(=O)O)o2)cc1
inactive: [1] 0.6% | [2] -0.2% | [3] 2.5%

Cc1ccccc1C(=O)Nc1ccccc1C(=O)NCC(C)C
inactive: [1] -5.7% | [2] -0.4% | [3] 1.2%

OC(CCCN1CCC(O)(c2ccc(Cl)cc2)CC1)c1ccc(F)cc1 (stereo not drawn)
inactive: [1] -1.7% | [2] 1.7% | [3] -4.8%

Cc1cc(OCC(=O)C(C)(C)C)c2c(C)c(C)c(=O)oc2c1
inactive: [1] -1.4% | [2] 0.5% | [3] 0.7%

CC1(c2ccccc2)CC(C)(C)N2C(=O)C(=O)c3cccc1c32 (stereo not drawn)
inactive: [1] 0.5% | [2] 1.2% | [3] -0.4%

CC1(C(=O)O)CCC(C(=O)NC2CCCCCC2)C1(C)C (stereo not drawn)
inactive: [1] -6.8% | [2] -1.2% | [3] -7.7%

O=S(=O)(NCCCCCNS(=O)(=O)c1ccccc1)c1ccccc1
inactive: [1] 0.4% | [2] -0.1% | [3] -0.7%

COc1ccc(C2OC(=O)Cc3cc(OC)c(OC)cc32)cc1 (stereo not drawn)
inactive: [1] 3.2% | [2] 0.8% | [3] 2.9%

O=C(Nc1ccccc1)c1ccccc1CCc1ccccc1
inactive: [1] 0.9% | [2] -3.7% | [3] 3.9%

COc1ccc(C2C(=O)c3ccccc3C2=O)cc1
inactive: [1] 0.5% | [2] -0.4% | [3] -3.8%

COc1cc(-c2cccs2)cc(=O)c2c(C)oc(C)c12
inactive: [1] 1.4% | [2] 2.1% | [3] -4%

CC(=O)O[C@H]1C(=O)[C@@]2(C)[C@H]([C@H](OC(=O)c3ccccc3)[C@]3(O)C[C@H](OC(=O)[C@H](O)C(NC(=O)c4ccccc4)c4ccccc4)C(C)=C1C3(C)C)[C@]1(OC(C)=O)CO[C@@H]1C[C@@H]2O (stereo partly drawn)
inactive: [1] 1.1% | [2] -0.8% | [3] 4.6%

CCCCOc1ccc(C(=O)CCN2CCCCC2)cc1
inactive: [1] 3.4% | [2] 1.8% | [3] -1.7%

C=C(C)[C@@H]1CC=C(CN2CCC(N3CCC(C(=O)N4CCCC4)CC3)CC2)CC1
inactive: [1] 7.8% | [2] 0.8% | [3] -0.3%

CC(C)C[C@H](NC(=O)NC(C)C)C(=O)O
inactive: [1] 1.1% | [2] 0% | [3] 2.9%

O=C(NCc1ccccc1Cl)NC(=O)c1ccccc1
inactive: [1] -1.4% | [2] 0.8% | [3] 6.8%

COc1ccc(C(=O)Nc2nc3ccccc3c(=O)[nH]2)cc1
inactive: [1] -3.3% | [2] -2.3% | [3] -0.8%

CC1(C)O[C@@H]2C[C@H]3[C@@H]4C[C@H](F)C5=CC(=O)C=C[C@]5(C)[C@@]4(F)[C@@H](O)C[C@]3(C)[C@]2(C(=O)CO)O1
inactive: [1] -0.5% | [2] 0.1% | [3] -6.8%

CC[C@H]1CN2CCc3cc(OC)c(OC)cc3[C@@H]2C[C@@H]1C[C@H]1NCCc2cc(OC)c(OC)cc21
inactive: [1] 3.7% | [2] 0.9% | [3] 0.6%

CC(C)CCc1noc(CN2CCC(CCN3CCCC3=O)CC2)n1
inactive: [1] 1% | [2] 0.2% | [3] 3.1%

COC(=O)C1=C(C)NC(C)=C(C(=O)OC)C1c1ccccc1[N+](=O)[O-]
inactive: [1] 5.8% | [2] 2.2% | [3] 2%

COC(=O)c1cc(-c2c(C)oc3cc(OC)ccc3c2=O)c(C)o1
inactive: [1] -0.4% | [2] -2% | [3] -6.6%

CCCCC[C@H](O)/C=C/[C@@H]1[C@@H](C/C=C\CCCC(=O)O)[C@@H](O)C[C@H]1O
inactive: [1] -2.4% | [2] -1.9% | [3] -1.1%

Cc1cccc(Oc2coc3cc(OC(=O)c4cncc(Br)c4)ccc3c2=O)c1
inactive: [1] 2.1% | [2] 0.8% | [3] 2%

COCCOC(=O)C1=C(C)NC(C)=C(C(=O)OC(C)C)C1c1cccc([N+](=O)[O-])c1 (stereo not drawn)
inactive: [1] -2.2% | [2] -0.7% | [3] -4.8%

COc1ccc(C2C3CCCCC3(O)CCN2C(=O)c2cccs2)cc1 (stereo not drawn)
inactive: [1] 2.8% | [2] 2.1% | [3] 5.5%

CC#C[C@]1(O)CC[C@H]2[C@@H]3CCC4=CC(=O)CCC4=C3[C@@H](c3ccc(N(C)C)cc3)C[C@@]21C
inactive: [1] -3.9% | [2] -2% | [3] -7.2%

CC(O)Cn1cnc2c1c(=O)n(C)c(=O)n2C (stereo not drawn)
inactive: [1] -1.4% | [2] -0.5% | [3] -3.2%

O=P(c1ccccc1)(c1ccccc1)c1nc(-c2ccc(Cl)cc2)oc1N1CCOCC1
inactive: [1] -1% | [2] -1.2% | [3] 0.6%

CCSc1nc(O)c(C2OC(=O)c3c2ccc(OC)c3OC)c(=O)n1CC (stereo not drawn)
inactive: [1] -0.7% | [2] 0.5% | [3] -2.4%

Brc1c(NC2=NCCN2)ccc2nccnc12
inactive: [1] -5.6% | [2] -0.8% | [3] -2.9%
